These results are taken from PubChem BioAssay.

Calls of active or inactive are those of the source. Unless noted, the rule behind the calls is not given here.

The nature of experiment [1]: resazurin metabolic signal in HepG2 cells – cell-based, resazurin fluorescence, 24 h, PK04 Diversity Set, profiling panel (AID 1172). Note: test concentration not given here. As to conditions: HepG2 viability, higher = more signal.
A short description of experiment [2]: budding yeast growth changes without added modifier – OD600, strain BY4716, 24 h, basal condition, primary screen (AID 1173). The conditions noted are these: S. cerevisiae BY4716 growth, OD600, 24 h; higher = more signal, called active from +8 up or from −8 down.
Experiment [3] can be described thus: viability profiling in MM1S myeloma cells – cell-based, resazurin fluorescence, basal, 24 h, PK04 Diversity Set, profiling panel (AID 1174).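 Note: MM1S multiple myeloma cell line; test concentration not given here.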 The conditions noted are these: higher = more signal, called active from +8 up or from −8 down. On the technique in general: Resazurin is reduced to fluorescent resorufin, in cell work by metabolically active cells.
Experiment [4] addresses Dihydroorotate dehydrogenase (quinone), mitochondrial (Plasmodium falciparum (isolate 3D7)) (UniProt Q08210). The experiment can be described thus: inhibition of P. falciparum DHODH – biochemical, C-terminal His tag, absorbance 600 nm, primary screen (AID 1175).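 Note: recombinant parasite enzyme with a five histidine tag at its C terminus; test concentration not given here.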 The conditions noted are these: PfDHODH enzyme, DCIP absorbance 600 nm; higher = more signal, called active from +8 up or from −8 down.

Experiment [5] can be described thus: inhibition of PAO1 biofilm formation – strain PAO1, LB-PBS medium, absorbance 600 nm, primary screen (AID 1176). Note: test concentration not given here. As to conditions: P. aeruginosa PAO1 growth/biofilm, A600, 12 h; higher = more signal.
A short description of experiment [6]: growth modulation of vineyard yeast isolate – strain RM11-1a, OD600, basal, 24 h, primary screen (AID 1177).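 Note: cultures grown under basal conditions with no added stressor; test concentration not given here.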 The conditions noted are these: S. cerevisiae RM11-1a growth, OD600, 24 h; higher = more signal, called active from +8 up or from −8 down.
Experiment [7] can be described thus: growth of efflux-deficient E. coli DRC39 – strain DRC39, OD650, 24 h, E. coli filamentation inducers, primary screen (AID 1178).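 Note: growth measured as culture turbidity by optical density at 650 nm; test concentration not given here.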 As to conditions: E. coli DRC39 acrAB, higher = more signal, called active from +8 up or from −8 down.
A short description of experiment [8]: growth of efflux-deficient E. coli DRC39 – strain DRC39, OD650, 48 h, E. coli filamentation inducers, primary screen (AID 1179).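 Note: screen aims at cell division blockers that make cells filament.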 The conditions noted are these: E. coli DRC39 delta-acrAB growth, higher = more signal, called active from +8 up or from −8 down.
A short description of experiment [9]: viability profiling in RPMI8226 myeloma cells – cell-based, resazurin fluorescence, basal, 24 h, PK04 Diversity Set, profiling panel (AID 1180).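 Note: RPMI8826 multiple myeloma cell line at 5000 cells per well; test concentration not given here.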 As to conditions: higher = more signal.
Experiment [10] deals with E3 ubiquitin-protein ligase XIAP (Homo sapiens) (UniProt P98170). The experiment can be described thus: small molecules binding XIAP protein – biophysical, small-molecule microarray, fluorescence 635 nm, primary screen (AID 1181).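 Note: score merges 667 nm emission and signal to noise over triplicate slides.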 As to conditions: higher = more signal.
Chain of E3 ubiquitin-protein ligase XIAP (Homo sapiens) (P98170 whole entry, looked up): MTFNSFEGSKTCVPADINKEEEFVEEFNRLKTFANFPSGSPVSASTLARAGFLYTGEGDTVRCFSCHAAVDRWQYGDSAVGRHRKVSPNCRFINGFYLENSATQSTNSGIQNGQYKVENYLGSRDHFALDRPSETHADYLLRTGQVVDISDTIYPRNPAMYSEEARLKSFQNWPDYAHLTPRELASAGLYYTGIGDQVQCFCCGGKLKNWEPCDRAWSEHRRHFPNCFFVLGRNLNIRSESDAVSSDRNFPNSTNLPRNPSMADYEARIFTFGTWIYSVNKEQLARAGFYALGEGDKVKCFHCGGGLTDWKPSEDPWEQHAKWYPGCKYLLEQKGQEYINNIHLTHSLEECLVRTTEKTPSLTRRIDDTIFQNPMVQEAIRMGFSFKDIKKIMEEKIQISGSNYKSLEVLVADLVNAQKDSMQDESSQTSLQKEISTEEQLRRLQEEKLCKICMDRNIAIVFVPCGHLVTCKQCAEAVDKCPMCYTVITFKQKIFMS

Chain of Dihydroorotate dehydrogenase (quinone), mitochondrial (Plasmodium falciparum (isolate 3D7)) (Q08210 whole entry, looked up): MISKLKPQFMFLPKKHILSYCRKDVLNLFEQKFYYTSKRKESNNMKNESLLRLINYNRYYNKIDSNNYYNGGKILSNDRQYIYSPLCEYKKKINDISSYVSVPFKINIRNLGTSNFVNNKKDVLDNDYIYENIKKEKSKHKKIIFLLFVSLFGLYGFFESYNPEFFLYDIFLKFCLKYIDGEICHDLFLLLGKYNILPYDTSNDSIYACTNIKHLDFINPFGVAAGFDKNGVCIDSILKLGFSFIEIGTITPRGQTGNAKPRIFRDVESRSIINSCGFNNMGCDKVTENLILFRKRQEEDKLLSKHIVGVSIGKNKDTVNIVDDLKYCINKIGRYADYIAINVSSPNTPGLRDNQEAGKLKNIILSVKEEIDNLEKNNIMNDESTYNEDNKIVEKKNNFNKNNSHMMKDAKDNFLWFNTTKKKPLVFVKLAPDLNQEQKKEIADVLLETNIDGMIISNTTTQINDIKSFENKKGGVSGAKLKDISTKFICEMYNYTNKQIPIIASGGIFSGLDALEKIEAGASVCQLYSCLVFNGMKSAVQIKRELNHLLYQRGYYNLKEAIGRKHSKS

Turning to `Cc1ccc(S[C@]2(C(=O)O)CC(=O)N(C(C)C)[C@@H]2c2ccc(CO)cc2I)cc1`, the z-score was 0.975 in experiment [1]; -4.89 (inactive) in experiment [2]; -1.66 (inactive) in [3]; 0.953 (inactive) in [5]; -2.76 (inactive) in [6]; 0.818 (inactive) in [7]. In addition, the z-score in experiment [8] is 1.42 (inactive); in [9] it was -1.58. Besides, the results for the composite z-score in experiment [4] and in [10] were -1.12 (inactive) and -0.122, respectively.
On to `CCCc1cc2c(n1Cc1cc(F)cc(F)c1)C(C)C1CN(C(=O)c3ccccc3)C(C)(C(=O)OC)C21` (stereo not given), for which the z-score in [1] is -1.27; in experiment [2], 0.615 (inactive); in experiment [3] it was -1.65 (inactive); in experiment [5] it was 0.992 (inactive); in [6] it was 0.223 (inactive); in [7], -0.522 (inactive). Also, the z-score was -0.152 (inactive) in [8] and -1 in experiment [9]. The composite z-score in experiment [4] was 0.249 (inactive); in experiment [10] it was 0.0702.
In the case of `COCCOC(=O)N1C(=O)[C@@]2(c3cc(C#CCNC(N)=O)ccc31)[C@H](C(=O)Nc1nc3ccccc3s1)[C@H]1C(=O)O[C@H](c3ccccc3)[C@H](c3ccccc3)N1[C@@H]2c1ccc(OCCO)cc1`, the z-score in experiment [1] was 0.382; in experiment [2], 1.83 (inactive); in [3], 0.114 (inactive); in experiment [5], 2.41 (inactive); in experiment [6], 1.41 (inactive); in experiment [7], -0.27 (inactive). Also, the z-score in experiment [8] is -0.463 (inactive); in experiment [9] it was -0.397. Also, the composite z-score in experiment [4] is -0.716 (inactive); in experiment [10], 0.0402.
With `NC(=O)NCC#Cc1ccc2c(c1)[C@]1(C(=O)N2)[C@H](C(=O)Nc2nc3ccccc3s2)[C@H]2C(=O)O[C@H](c3ccccc3)[C@H](c3ccccc3)N2[C@@H]1c1ccccc1OCCO`, the z-score in experiment [1] is 0.446; in [2] it was 0.32 (inactive); in experiment [3], -0.784 (inactive); in experiment [5] it was 1.6 (inactive); in experiment [6], 1.8 (inactive); in experiment [7], -0.846 (inactive). Further, the z-score was -0.728 (inactive) in [8] and -0.651 in [9]. Besides, the composite z-score was 2.26 (inactive) in [4] and 0.711 in [10].
For `O=C(CS)NCCCCCCNC(=O)[C@@H]1C[C@@H]2C(=O)N[C@@H](Cc3ccccc3)C(=O)N2[C@@H]1c1cccc(OCCO)c1`, the z-score in experiment [1] was 0.531; in experiment [2], 0.49 (inactive); in [3], -0.137 (inactive); in experiment [5] it was 0.255 (inactive); in experiment [6] it was 0.0598 (inactive); in experiment [7], 0.051 (inactive). Besides, the z-score in experiment [8] is 0.0288 (inactive); in experiment [9] it was -0.549. The composite z-score in experiment [4] was -0.0547 (inactive); in experiment [10], 0.0264.
Turning to `COCCOC(=O)N1C(=O)[C@@]2(c3cc(C#CC4(O)CCCCCC4)ccc31)[C@H](c1ccc(OCCO)cc1)N1[C@H](c3ccccc3)[C@H](c3ccccc3)OC(=O)[C@H]1[C@@H]2C(=O)N1CCN(c2ncccn2)CC1`, the z-score is -0.0209 in experiment [1]; 2.29 (inactive) in experiment [2]; -0.549 (inactive) in [3]; 2.57 (inactive) in experiment [5]; 3.15 (inactive) in experiment [6]; -0.534 (inactive) in [7]. For the same molecule, the z-score was -0.477 (inactive) in experiment [8] and -0.305 in experiment [9]. The figures for the composite z-score in experiment [4] and in experiment [10] were -1.64 (inactive) and -0.0582, respectively.
In the case of `CC(C)N1C(=O)c2ccccc2[C@](C)(C(=O)NCCN2CCOCC2)[C@@H]1c1ccc(CO)cc1`, the z-score in experiment [1] is 0.0412; in experiment [2] it was 0.567 (inactive); in experiment [3], -0.139 (inactive); in experiment [5], 0.484 (inactive); in experiment [6], 1.41 (inactive); in [7], -0.0268 (inactive). Also, the figures for the z-score in experiment [8] and in experiment [9] were -0.582 (inactive) and -0.44, respectively. Also, the composite z-score was 1.11 (inactive) in experiment [4] and 0.126 in [10].
`C=CCN1C(=O)[C@@]2(CC=C)N=C(c3ccc(OCCCO)cc3)O[C@H]2c2ccccc21`: the z-score in experiment [1] is -0.492; in experiment [2], -2.87 (inactive); in experiment [3], -3.88 (inactive); in experiment [5], 2.21 (inactive); in experiment [6], 0.113 (inactive); in [7] it was 1.19 (inactive). For the same molecule, the z-score is 2.46 (inactive) in experiment [8] and -3.54 in [9]. In addition, the composite z-score in experiment [4] was -1.17 (inactive); in [10] it was 0.0842.
Turning to `COC(=O)C(CC#Cc1ccc2c(c1)[C@]1(C(=O)N2)[C@H](C(=O)Nc2nc3ccccc3s2)[C@H]2C(=O)O[C@H](c3ccccc3)[C@H](c3ccccc3)N2[C@@H]1c1ccc(O)cc1)C(=O)OC`, the z-score in experiment [1] is 0.793; in [2], -0.0312 (inactive); in [3], 0.792 (inactive); in [5], 1.23 (inactive); in experiment [6] it was 0.698 (inactive); in [7], -0.0857 (inactive). In addition, the z-score was -0.169 (inactive) in [8] and -2 in experiment [9]. Further, the composite z-score in experiment [4] is -0.72 (inactive); in experiment [10], 0.208.
As for `CN(C)C(=O)[C@@]1(CCS(=O)(=O)c2ccccc2)COC(c2ccc(OCCCO)cc2)=N1`, the z-score was -0.837 in [1]; 1.14 (inactive) in [2]; -2.38 (inactive) in [3]; 1.03 (inactive) in experiment [5]; 1.08 (inactive) in experiment [6]; 0.73 (inactive) in [7]. Moreover, the figures for the z-score in experiment [8] and in [9] were 0.56 (inactive) and -2.08, respectively. Also, the composite z-score was 0.989 (inactive) in [4] and -0.0502 in [10].
With `COc1ccc(CCNC(=O)[C@@]2(Sc3ccc(C)cc3)CC(=O)N(C(C)C)[C@@H]2c2ccc(CO)cc2I)cc1`, the z-score in [1] was 0.104; in [2], -1.77 (inactive); in [3], -1.63 (inactive); in [5], 0.196 (inactive); in experiment [6] it was -0.894 (inactive); in experiment [7], -0.246 (inactive). Besides, the results for the z-score in experiment [8] and in [9] were -0.126 (inactive) and -2.47, respectively. Moreover, the composite z-score in [4] was 0.0834 (inactive); in [10], 0.0374.
For the molecule `CN1C(=O)C2C=CC(C(O)c3ccccc3)N(N(c3ccccc3)c3ccccc3)C2C1=O` (stereo not given), the z-score in [1] is -0.112; in experiment [2] it was 0.833 (inactive); in experiment [3] it was -0.728 (inactive); in [5], 0.226 (inactive); in [6], 0.579 (inactive); in [7] it was -0.854 (inactive). Further, the z-score was 0.139 (inactive) in experiment [8] and -0.323 in [9]. Further, the composite z-score in [4] is 0.0002 (inactive); in experiment [10], 0.259.
`C=CCOC(=O)[C@@H]1[C@H]2C(=O)O[C@H](c3ccccc3)[C@H](c3ccccc3)N2[C@H](c2ccc(OCCOC(=O)[C@H]3C[C@H]4C(=O)N5CCC[C@H]5C(=O)N4[C@H]3c3ccc(O)cc3)cc2)[C@@]12C(=O)Nc1ccc(I)cc12`: the z-score in experiment [1] was -0.91; in experiment [2], 0.148 (inactive); in experiment [3] it was 0.119 (inactive); in experiment [5] it was 3.16 (inactive); in experiment [6] it was 1.27 (inactive); in experiment [7], 0.0092 (inactive). Moreover, the z-score is -0.743 (inactive) in [8] and -0.432 in experiment [9]. Also, the figures for the composite z-score in [4] and in [10] were 1.01 (inactive) and -0.02, respectively.
